27 molecules from PubChem BioAssay (NCI) can be followed below.

Compounds without any hit were thinned out: in the full panel of roughly 83,000, 20% have a hit.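 Step 1: grow cells in 96-well plates. Step 2: add test compound at a single concentration. Step 3: incubate 48 h. Step 4: record percent growth.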 A number with no mark means an inactive call. The source made the active and inactive calls. How the source made its calls: active means growth percent below 10; inactive means the rest.

Assay in all cases: NCI-60 one-dose screen, 48 h (100 = growth as untreated, 0 = no growth, -100 = all killed)
Settings in all cases: 10 µM unless noted

Assay [1] deals with NCI-H23 lung.
Assay [2] relates to NCI-H226 lung.
Assay [3] has as its system NCI-H322M lung.
The test system of assay [4] is HOP-62 NSCLC.
In assay [5] the test system is NCI-H460 lung.
The test system of assay [6] is HOP-92 NSCLC.
Assay [7] relates to NCI-H522 lung.
Assay [8] relates to A549/ATCC NSCLC.
In assay [9] the test system is 786-0 renal.
Assay [10] deals with COLO 205 colon.

As for `O=C(Nn1c2c(sc1=NCc1ccccc1)C(=O)c1ccccc1C2=O)c1cc2ccc1CCc1ccc(cc1)CC2`, the growth was 32% in [1]; 66.3% in assay [2]; 106% in assay [3]; 77.5% in assay [4]; 74.9% in [5]; 127% in [6]. Also, the growth in assay [7] was 52.9%; in assay [8], 80%; in assay [9] it was 82.7%; in assay [10], 106%.

As to `O=C(CCCCCCN1CC(=O)N2[C@H](c3cc(Br)cs3)c3[nH]c4ccccc4c3C[C@H]2C1=O)NO`, the growth is 50.4% in [1]; 79.9% in assay [2]; 38.5% in assay [3]; 41.8% in [4]; 35.1% in assay [5]; 18.2% in assay [6]. Also, the growth was 20.5% in [7], 61.1% in assay [8], 76.9% in [9] and 42.6% in assay [10].

For the molecule `C#Cc1cccc(Nc2ncnc3ccc(-c4cnc(N)nc4)cc23)c1`, the growth was 50% in [1]; 53.2% in [2]; -7.64% (active) in [3]; 28.4% in assay [4]; 37.8% in [5]; 15% in assay [6]. Besides, the growth was 10.5% in assay [7], 35.9% in assay [8], 36.3% in assay [9] and 52.6% in assay [10].

Turning to `CN(C)CCNc1nc2c3cc(Cl)ccc3nn2c2ccccc12`, the growth in assay [1] is 45.5%; in [2], 61.1%; in assay [3] it was 40.2%; in assay [4] it was 43.9%; in [5], 15.8%; in [6] it was 36.8%. The growth in [7] was 67%; in assay [8], 31.5%; in [9] it was 38.1%; in assay [10], 26.3%.

For `CCOC(=O)c1c2c(n3ccc(C)cc13)C(=O)c1ccccc1C2=O`, the growth is 85.5% in assay [1]; 98.1% in assay [2]; 77% in assay [3]; 106% in [4]; 58.7% in [5]; 87.8% in assay [6]. In addition, the growth is 70.5% in [7], 62.5% in assay [8], 97.3% in [9] and 108% in assay [10].

With `Cc1ccc(/C=C2\CN(C(=O)OC(C)(C)C)C/C(=C\c3ccc(C)cc3)C2=O)cc1`, the growth in [1] was 56.6%; in assay [2] it was 84.9%; in assay [3], 98.7%; in assay [4], 94.9%; in [5], 53%; in [6], 84.1%. Moreover, the growth was 58.4% in assay [7], 81.5% in assay [8], 56.5% in assay [9] and 51.6% in assay [10].

On to `CCOc1nc(-c2ccccc2)cc2c(O)c(C(=O)NN)[nH]c(=O)c12`, for which the growth in assay [1] is 117%; in assay [2], 105%; in assay [3] it was 104%; in [4], 123%; in [5], 86.1%; in [6] it was 93.2%. Besides, the growth in [7] was 88.5%; in assay [8], 103%; in assay [9], 97.3%; in assay [10] it was 121%.

With `COc1ccc(-c2csc(NC(=O)CSc3nc(-c4ccccc4)cc(=O)[nH]3)n2)cc1`, the growth in assay [1] is 51%; in assay [2], 78.7%; in assay [3], 90.1%; in assay [4] it was 50.7%; in [5], 78.7%; in assay [6], 90.2%. Moreover, the growth in assay [7] was 58%; in [8], 64.6%; in [9] it was 67.4%; in assay [10] it was 56.6%.

As to `Fc1cc(F)cc(C(c2c[nH]c3ccccc23)c2c[nH]c3ccccc23)c1`, the growth in assay [1] was 89.4%; in assay [2] it was 103%; in [3] it was 86.1%; in [4], 91.1%; in [5], 97.8%; in [6], 89.4%. Besides, the growth in assay [7] is 75%; in [8], 82%; in [9], 98%; in assay [10], 97.8%.

Turning to `O=C(COc1ccc(-c2nc3ccccc3[nH]2)cc1)N=Nc1c(O)[nH]c2ccc(Cl)cc12`, the growth in assay [1] was 87.3%; in assay [2], 97%; in assay [3] it was 101%; in assay [4], 99.9%; in assay [5], 30.7%; in assay [6], 93%. The growth in assay [7] was 93.6%; in assay [8], 99%; in assay [9] it was 46%; in assay [10], 53.3%.

Take `Cc1cc2c(O)c(-c3cc(Cl)ccc3Cl)c3sc(=O)oc3c2cc1C`: the growth was 44.2% in assay [1]; 58% in assay [2]; 89.8% in assay [3]; 87.8% in [4]; 34.4% in [5]; -15.5% (active) in assay [6]. For the same molecule, the growth in assay [7] is 26.4%; in [8] it was 60.2%; in assay [9], 83.8%; in assay [10], 112%.

As for `Cc1cc(Cl)ccc1Nc1nc(C(F)(F)F)ccc1C(=O)N/N=C/c1ccc([N+](=O)[O-])cc1`, the growth in [1] was -1.74% (active); in assay [2], 6.08% (active); in assay [3] it was -18.6% (active); in [4] it was -33.6% (active); in assay [5], -34.3% (active); in [6], -31.6% (active). The growth was -13.3% (active) in assay [7], -15.3% (active) in assay [8], -61.2% (active) in assay [9] and -65.6% (active) in assay [10].

With `Brc1ccc2[nH]cc(-c3nonc3-c3c[nH]c4ccccc34)c2c1`, the growth in assay [1] is 45.2%; in assay [2], 66.7%; in assay [3], 30.9%; in assay [4], 43.4%; in [5], 12.2%; in [6], 32.1%. In addition, the growth is 13.6% in [7], 35.9% in assay [8], 67.3% in [9] and 36.3% in [10].

`Cc1ccccc1Cn1cnc2ccc(-c3cc(NC(=O)c4ccc(NC5CCN(C)CC5)cc4)n[nH]3)cc21`: the growth in [1] is 75%; in assay [2], 68%; in assay [3], 83.5%; in assay [4], 72.3%; in assay [5] it was 91.9%; in assay [6], 92.4%. Further, the growth was 57.2% in [7], 84.5% in [8], 85% in [9] and 70.8% in assay [10].

Turning to `CCSc1nc(NC)c2cc(-c3ccc(C(F)(F)F)cc3)ccc2n1`, the growth was 94.3% in [1]; 93.3% in assay [2]; 97.8% in assay [3]; 101% in assay [4]; 103% in assay [5]; 97.6% in assay [6]. The growth was 93.7% in [7], 100% in assay [8], 102% in assay [9] and 107% in assay [10].

As to `CCCCC(=O)c1ccco1`, the growth in assay [1] is 89.2%; in assay [2], 95.1%; in assay [3], 105%; in assay [4], 88.7%; in [5], 106%; in assay [6] it was 99.9%. In addition, the growth was 92.2% in assay [7], 97.9% in [8], 97.5% in assay [9] and 104% in [10].

Turning to `CC(=O)[C@@H]1CCC=C2CC[C@]3(C)[C@@H](CC[C@@H]4[C@@]5(C)CCCNC(C)(C)[C@@H]5CC[C@]43C)[C@H]21`, the growth is -58.8% (active) in assay [1]; 23.2% in [2]; -42.3% (active) in assay [3]; -63.5% (active) in assay [4]; -34.6% (active) in [5]; -32.5% (active) in assay [6]. Also, the growth in assay [7] is -74.1% (active); in assay [8] it was -78.1% (active); in assay [9], -89.5% (active); in assay [10], -81% (active).

For the molecule `O=C1CC(N2C(=O)/C(=C/C(Cl)=C\c3ccc([N+](=O)[O-])cc3)SC2=S)C(=O)N1c1ccc(Cl)cc1` (stereo not given), the growth in assay [1] is 17.3%; in assay [2], 95.5%; in assay [3], 65.1%; in assay [4], 50.4%; in [5], 74.5%; in [6], -18.6% (active). Moreover, the growth is -26.4% (active) in [7], 71% in assay [8], -12.1% (active) in assay [9] and 4.01% (active) in assay [10].

On to `O=C(/C=C(/C=C/c1cccc2[nH]ccc12)OB(F)F)/C=C/c1cccc2[nH]ccc12`, for which the growth in [1] was -34.8% (active); in [2], -54.9% (active); in assay [3] it was 0.979% (active); in assay [4] it was -35.7% (active); in assay [5], 0.502% (active); in [6] it was -27.2% (active). Besides, the growth in assay [7] was -71.4% (active); in assay [8] it was -30.9% (active); in assay [9] it was -60.1% (active); in assay [10], -70.6% (active).

Consider `CCCCCCCCn1ccc2cc(NC(=O)CN3CCN(c4nc(C)cc(Cl)n4)CC3)ccc21`, for which the growth in assay [1] is 91.5%; in [2], 88.9%; in [3], 87.8%; in assay [4] it was 99.3%; in assay [5] it was 100%; in assay [6] it was 79.3%. In addition, the growth is 81.5% in [7], 96.3% in assay [8], 97.7% in assay [9] and 100% in assay [10].

As to `CN(C)Cc1ccc(NC(=O)c2cncc(C#Cc3cnc(N)c4ncccc34)c2)cc1F`, the growth in assay [1] is 78.1%; in [2], 130%; in [3], 109%; in assay [4], 96.5%; in assay [5] it was 67.4%; in assay [6], 80.7%. Moreover, the growth was 100% in assay [7], 65.7% in [8], -71.8% (active) in assay [9] and 49.5% in assay [10].

For `CCOC(=O)C1=NN(c2ccccc2)C(=O)/C1=C\N1C(=O)CC(=O)NC1=S`, the growth in assay [1] is 99%; in assay [2] it was 92.5%; in assay [3] it was 96%; in [4] it was 90.1%; in assay [5], 106%; in assay [6], 102%. The growth in [7] is 88.8%; in assay [8], 103%; in assay [9], 106%; in assay [10] it was 103%.

In the case of `O=C(NNc1nccc(Nc2ccc(S(=O)(=O)Nc3ccncc3)cc2)n1)c1ccccc1`, the growth in assay [1] is 5.18% (active); in [2], 108%; in assay [3] it was 96.9%; in [4], 89.2%; in [5], 119%; in assay [6] it was 103%. Also, the growth was 94.5% in [7], 96.8% in [8], 93.8% in assay [9] and 122% in assay [10].

Turning to `N#Cc1c(-c2ccccc2)cc(-c2ccccc2)n(CCCCCC(=O)Nc2ccccc2N)c1=O`, the growth was 81.2% in assay [1]; 69.9% in [2]; 81.5% in [3]; 82.3% in assay [4]; 50.9% in assay [5]; 51.9% in [6]. Besides, the growth is 55.8% in [7], 71.2% in assay [8], 57.6% in assay [9] and 84% in [10].

Take `CCCCCCCCCCCCCCCCCCOc1ccccc1CC(=O)OCC[N+]1(C)CCCC1`: the growth in [1] was 8.45% (active); in assay [2] it was 13.4%; in assay [3] it was 68.1%; in assay [4], 53.5%; in [5], 27.5%; in [6], 32.7%. Also, the growth in assay [7] is 6.85% (active); in [8], 23%; in assay [9] it was 57.5%; in assay [10], 9.44% (active).

`COc1ccc(-c2nn(-c3ccccc3)cc2/C=C2/SC(=S)N(C)C2=O)cc1`: the growth in [1] was 94.5%; in [2], 55.1%; in [3], 60.8%; in assay [4], 25.3%; in assay [5], 11.2%; in [6] it was 74.7%. Further, the growth is 91.2% in assay [7], 36.8% in assay [8], 1.33% (active) in [9] and 64.4% in [10].

Take `C=CCn1c(SCC(=O)Nc2ccc(C(=O)/C=C/c3ccc(Cl)cc3)cc2)nnc1-c1cc(-c2ccc(S(N)(=O)=O)cc2)nc2ccccc12`: the growth in assay [1] is 99.3%; in [2], 89.6%; in assay [3], 99.7%; in assay [4] it was 91.8%; in assay [5] it was 103%; in assay [6], 91.4%. Besides, the growth is 98.3% in assay [7], 92.6% in assay [8], 83.1% in assay [9] and 103% in assay [10].
